Assay results taken from the supplement of paper PMC10849652.
About 7,900 targets were measured; listed, in parts, are those with a hit and a random draw of the rest. About 0.6% of all pairs of compound and target were hits. A number with no mark means an inactive call.

How the values were obtained:
Test in all cases: log2 fold change, soluble protein after heating vs DMSO (PISA); higher = thermal stabilisation; K562 cells, 10 uM, 30 min; active = over 0.2 and 3.5 SD of the protein, either way, in both replicates (recomputed)
[1] = compound: CC1=C(C=C(C=C1)NC(=O)C2=CC(=CC=C2)C(C)(C)C#N)NC3=CC4=C(C=C3)N=CN(C4=O)C
Outline: (§1)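 For each measurement, 10 μM compound was applied for 30 min to K562 cells at 2×10^6 cells/mL. Aliquots were heated for 3 min across 48°C-58°C, pooled, and extracted in PBS with 0.5% NP-40 at 4°C; the supernatant after 21,000xg for 90 min was soluble protein. This was quantified by TMTpro 16plex LC-MS/MS with channel sums equalised, and thermal stability was reported relative to control samples from duplicates, on a log2 fold-change scale.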

[2] = compound: CC1=C(C=C(C=C1)NC(=O)C2=CC(=CC=C2)N(C)C)NC(=O)C3=CC=C(C=C3)O
Outline: as §1

[3] = compound: CC1=CC=C(C=C1)SC2=C3C=C(SC3=CN=C2)C(=O)N
Outline: as §1

[4] = compound: CC1=NC(=CC=C1)C2=C(N=C(N2)C(C)(C)C)C3=CC4=NC=CN=C4C=C3
Outline: as §1

Nexturastat A = compound: CCCCN(Cc1ccc(C(=O)NO)cc1)C(=O)Nc1ccccc1 [Nexturastat A]
Outline: as §1

vemurafenib = compound: CCCS(=O)(=O)Nc1ccc(F)c(C(=O)c2c[nH]c3ncc(-c4ccc(Cl)cc4)cc23)c1F [vemurafenib]
Outline: as §1

[5] = compound: CCCS(=O)(=O)Nc1ccc(F)c(C(=O)c2c[nH]c3ncc(Cl)cc23)c1F
Outline: as §1

[6] = compound: CCCc1cc(C)[nH]c(=O)c1CNC(=O)c1cc(-c2ccnc(N3CCN(C)CC3)c2)cc2c1cnn2C(C)C
Outline: as §1

givinostat = compound: CCN(CC)Cc1ccc2cc(COC(=O)Nc3ccc(C(=O)NO)cc3)ccc2c1 [givinostat]
Outline: as §1

barasertib = compound: CCN(CCCOc1ccc2c(Nc3cc(CC(=O)Nc4cccc(F)c4)[nH]n3)ncnc2c1)CCOP(=O)(O)O [barasertib]
Outline: as §1

[7] = compound: CC[C@@H]1C(=O)N(C)c2cnc(Nc3ccc(C(=O)NC4CCN(C)CC4)cc3OC)nc2N1C1CCCC1
Outline: as §1

volasertib = compound: CC[C@@H]1C(=O)N(C)c2cnc(Nc3ccc(C(=O)N[C@H]4CC[C@H](N5CCN(CC6CC6)CC5)CC4)cc3OC)nc2N1C(C)C [volasertib]
Outline: as §1

[8] = compound: CC[C@H](C)N1C=C(C2=C(C=C(C=C21)C3=CN=C(C=C3)N4CCNCC4)C(=O)NCC5=C(C=C(NC5=O)C)C)C
Outline: as §1

epoxomicin = compound: CC[C@H](C)[C@@H](C(=O)N[C@@H]([C@@H](C)O)C(=O)N[C@@H](CC(C)C)C(=O)[C@]1(CO1)C)NC(=O)[C@H]([C@@H](C)CC)N(C)C(=O)C [epoxomicin]
Outline: as §1

[9] = compound: CCn1c(C(=O)N(C2CC2)C2CC2)cc2c3c(ncn3C)c(Nc3cc(C)n(C)n3)nc21
Outline: as §1

[10] = compound: CCn1cc(-c2ccnc3[nH]c(-c4cccc(CN(C)C)c4)cc23)c(-c2ccc(NC(=O)N(C)C)cc2)n1
Outline: as §1

[11] = compound: CN(C)CC(=O)Nc1ccc2[nH]c(=O)c3ccccc3c2c1
Outline: as §1

rosiglitazone = compound: CN(CCOC1=CC=C(C=C1)C[C@H]2C(=O)NC(=O)S2)C3=CC=CC=N3 (racemic) [rosiglitazone]
Outline: as §1

[12] = compound: CN1C2=C(C3=C1C(=O)N(N=C3)CC4=CC(=CC=C4)N)SC(=C2)S(=O)C
Outline: as §1

[13] = compound: CN1CCC(CNc2ccc3ncc(-c4cccc(OC(F)(F)F)c4)n3n2)CC1
Outline: as §1

UniProt Q13530, sequence (Q13530 whole entry, looked up): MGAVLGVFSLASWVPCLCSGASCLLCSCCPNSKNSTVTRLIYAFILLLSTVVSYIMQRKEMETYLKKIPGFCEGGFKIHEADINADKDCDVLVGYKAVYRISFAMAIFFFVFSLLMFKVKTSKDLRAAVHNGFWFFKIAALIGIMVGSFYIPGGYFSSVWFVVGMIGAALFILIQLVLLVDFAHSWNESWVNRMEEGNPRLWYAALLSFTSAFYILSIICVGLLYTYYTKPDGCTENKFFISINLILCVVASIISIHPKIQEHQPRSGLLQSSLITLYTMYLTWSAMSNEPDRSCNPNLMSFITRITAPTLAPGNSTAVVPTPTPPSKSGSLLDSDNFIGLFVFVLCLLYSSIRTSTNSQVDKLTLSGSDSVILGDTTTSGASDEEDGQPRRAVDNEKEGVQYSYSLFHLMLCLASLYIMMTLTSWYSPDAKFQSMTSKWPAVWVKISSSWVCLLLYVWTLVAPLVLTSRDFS
UniProt Q5VTB9, sequence (Q5VTB9 whole entry, looked up): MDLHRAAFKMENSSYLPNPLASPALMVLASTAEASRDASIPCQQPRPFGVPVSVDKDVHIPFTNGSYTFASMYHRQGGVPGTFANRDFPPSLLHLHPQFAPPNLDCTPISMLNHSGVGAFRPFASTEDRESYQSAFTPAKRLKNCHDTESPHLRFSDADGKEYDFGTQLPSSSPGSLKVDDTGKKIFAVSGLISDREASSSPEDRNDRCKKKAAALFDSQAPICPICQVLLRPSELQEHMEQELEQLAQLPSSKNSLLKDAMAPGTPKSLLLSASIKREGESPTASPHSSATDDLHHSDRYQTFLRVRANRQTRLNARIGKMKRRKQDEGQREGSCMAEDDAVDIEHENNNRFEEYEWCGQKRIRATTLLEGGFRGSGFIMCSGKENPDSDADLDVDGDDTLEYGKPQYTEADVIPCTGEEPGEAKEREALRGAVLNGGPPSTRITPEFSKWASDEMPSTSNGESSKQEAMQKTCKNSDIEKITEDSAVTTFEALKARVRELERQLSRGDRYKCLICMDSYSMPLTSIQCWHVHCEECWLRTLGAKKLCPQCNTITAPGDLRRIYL
UniProt O75116, sequence (O75116 whole entry, looked up): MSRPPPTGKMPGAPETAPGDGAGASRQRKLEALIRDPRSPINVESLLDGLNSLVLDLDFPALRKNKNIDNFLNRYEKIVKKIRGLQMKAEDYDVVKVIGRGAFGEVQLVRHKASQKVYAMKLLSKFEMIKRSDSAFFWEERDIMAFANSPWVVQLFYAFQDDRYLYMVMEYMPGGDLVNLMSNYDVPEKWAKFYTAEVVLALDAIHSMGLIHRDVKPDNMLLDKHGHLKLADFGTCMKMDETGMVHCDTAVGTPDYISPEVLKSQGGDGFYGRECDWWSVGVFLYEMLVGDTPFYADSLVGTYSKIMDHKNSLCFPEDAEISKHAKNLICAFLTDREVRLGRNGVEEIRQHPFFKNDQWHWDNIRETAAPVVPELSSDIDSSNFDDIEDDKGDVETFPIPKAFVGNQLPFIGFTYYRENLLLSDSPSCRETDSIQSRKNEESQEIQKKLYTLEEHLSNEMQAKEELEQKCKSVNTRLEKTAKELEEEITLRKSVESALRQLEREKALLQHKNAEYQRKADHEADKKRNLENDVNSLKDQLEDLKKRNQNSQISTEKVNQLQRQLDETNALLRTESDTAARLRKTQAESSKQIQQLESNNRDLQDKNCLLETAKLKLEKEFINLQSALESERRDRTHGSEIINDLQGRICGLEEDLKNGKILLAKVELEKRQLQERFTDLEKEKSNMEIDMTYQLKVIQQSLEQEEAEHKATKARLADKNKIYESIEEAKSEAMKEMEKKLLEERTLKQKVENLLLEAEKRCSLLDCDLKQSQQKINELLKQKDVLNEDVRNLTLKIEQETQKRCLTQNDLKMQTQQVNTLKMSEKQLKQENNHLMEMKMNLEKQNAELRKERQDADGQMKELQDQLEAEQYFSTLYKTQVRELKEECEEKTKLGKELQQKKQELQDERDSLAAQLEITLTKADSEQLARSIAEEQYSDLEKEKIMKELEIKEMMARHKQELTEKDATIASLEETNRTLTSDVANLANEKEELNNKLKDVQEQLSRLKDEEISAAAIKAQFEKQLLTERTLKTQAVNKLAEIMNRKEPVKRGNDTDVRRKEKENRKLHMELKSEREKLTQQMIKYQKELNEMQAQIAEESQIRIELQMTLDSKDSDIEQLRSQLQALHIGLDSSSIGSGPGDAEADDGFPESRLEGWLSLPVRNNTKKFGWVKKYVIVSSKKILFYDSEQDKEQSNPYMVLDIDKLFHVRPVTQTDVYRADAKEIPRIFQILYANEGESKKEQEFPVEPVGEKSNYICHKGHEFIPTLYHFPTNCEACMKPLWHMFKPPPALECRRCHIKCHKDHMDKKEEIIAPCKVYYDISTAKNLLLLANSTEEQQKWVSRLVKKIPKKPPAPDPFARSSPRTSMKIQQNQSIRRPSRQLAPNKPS
UniProt Q8NBN7, sequence (Q8NBN7 whole entry, looked up): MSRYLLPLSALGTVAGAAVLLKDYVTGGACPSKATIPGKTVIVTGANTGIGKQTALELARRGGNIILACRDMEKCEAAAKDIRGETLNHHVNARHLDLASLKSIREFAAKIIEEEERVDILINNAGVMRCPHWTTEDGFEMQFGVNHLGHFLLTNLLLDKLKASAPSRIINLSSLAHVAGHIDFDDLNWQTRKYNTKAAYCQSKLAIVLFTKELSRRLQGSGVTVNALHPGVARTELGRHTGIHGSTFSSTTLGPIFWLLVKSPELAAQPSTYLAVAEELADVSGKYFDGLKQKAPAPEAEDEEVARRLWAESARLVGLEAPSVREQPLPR
UniProt Q86VR2, sequence (Q86VR2 whole entry, looked up): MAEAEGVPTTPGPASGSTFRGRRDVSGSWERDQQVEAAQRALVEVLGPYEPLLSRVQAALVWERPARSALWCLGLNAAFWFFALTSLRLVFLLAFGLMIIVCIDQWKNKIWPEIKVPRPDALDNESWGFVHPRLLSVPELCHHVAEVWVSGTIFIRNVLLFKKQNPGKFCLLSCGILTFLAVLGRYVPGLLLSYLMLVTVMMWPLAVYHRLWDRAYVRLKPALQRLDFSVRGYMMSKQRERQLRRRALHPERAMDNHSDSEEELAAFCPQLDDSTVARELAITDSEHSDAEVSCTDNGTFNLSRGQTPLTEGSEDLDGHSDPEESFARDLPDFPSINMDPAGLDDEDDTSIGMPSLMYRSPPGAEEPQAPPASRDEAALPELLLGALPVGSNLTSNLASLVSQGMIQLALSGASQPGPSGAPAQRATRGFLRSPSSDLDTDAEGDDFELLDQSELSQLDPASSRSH
UniProt Q9NTJ5, sequence (Q9NTJ5 whole entry, looked up): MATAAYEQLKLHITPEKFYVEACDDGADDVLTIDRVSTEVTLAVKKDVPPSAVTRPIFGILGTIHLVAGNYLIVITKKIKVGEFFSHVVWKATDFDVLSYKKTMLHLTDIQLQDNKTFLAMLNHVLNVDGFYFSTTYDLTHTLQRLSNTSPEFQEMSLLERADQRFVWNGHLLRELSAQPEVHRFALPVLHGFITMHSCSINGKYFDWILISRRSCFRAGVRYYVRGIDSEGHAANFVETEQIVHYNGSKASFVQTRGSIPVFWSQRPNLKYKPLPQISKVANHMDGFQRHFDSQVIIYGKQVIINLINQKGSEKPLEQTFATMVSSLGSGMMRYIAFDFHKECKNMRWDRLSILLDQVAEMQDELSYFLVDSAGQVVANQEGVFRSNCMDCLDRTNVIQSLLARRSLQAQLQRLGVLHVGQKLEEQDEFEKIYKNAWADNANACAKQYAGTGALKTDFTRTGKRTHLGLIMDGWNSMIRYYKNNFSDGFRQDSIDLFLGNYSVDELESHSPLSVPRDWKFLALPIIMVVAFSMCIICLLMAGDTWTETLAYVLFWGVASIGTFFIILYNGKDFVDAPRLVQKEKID
UniProt Q96EE3, sequence (Q96EE3 whole entry, looked up): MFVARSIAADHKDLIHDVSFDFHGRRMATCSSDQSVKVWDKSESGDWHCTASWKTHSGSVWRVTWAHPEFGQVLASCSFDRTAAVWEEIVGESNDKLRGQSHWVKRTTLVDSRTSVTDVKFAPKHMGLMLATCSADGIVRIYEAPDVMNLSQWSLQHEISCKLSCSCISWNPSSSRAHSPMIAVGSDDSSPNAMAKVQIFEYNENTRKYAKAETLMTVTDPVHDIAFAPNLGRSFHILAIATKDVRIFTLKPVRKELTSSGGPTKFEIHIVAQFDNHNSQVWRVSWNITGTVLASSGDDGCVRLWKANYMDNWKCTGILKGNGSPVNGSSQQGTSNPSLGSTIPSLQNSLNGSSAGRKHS

Row | Target | log2 fold change [1] | log2 fold change [2] | log2 fold change [3] | log2 fold change [4] | log2 fold change (Nexturastat A) | log2 fold change (vemurafenib) | log2 fold change [5] | log2 fold change [6] | log2 fold change (givinostat) | log2 fold change (barasertib) | log2 fold change [7] | log2 fold change (volasertib) | log2 fold change [8] | log2 fold change (epoxomicin) | log2 fold change [9] | log2 fold change [10] | log2 fold change [11] | log2 fold change (rosiglitazone) | log2 fold change [12] | log2 fold change [13]
1 | SERINC3 (UniProt Q13530) | -0.136 | -0.001 | 0.009 | 0.054 | 0.011 | 0.083 | 0.002 | -0.414 (active) | 0.064 | 0.038 | 0.165 | 0.075 | -0.144 | -0.092 | 0.029 | -0.064 | 0.043 | 0.049 | -0.014 | 0.046
2 | RNF220 (UniProt Q5VTB9) | -0.01 | -0.086 | 0.008 | 0.047 | 0.008 | -0.001 | -0.001 | -0.023 | 0.038 | 0.016 | -0.047 | -0.114 | 0.085 | -0.021 | -0.045 | -0.043 | -0.03 | 0.002 | -0.045 | 0.003
3 | SACM1L (UniProt Q9NTJ5) | 0.08 | -0.024 | -0.004 | 0.031 | -0.03 | 0.052 | 0.069 | 0.043 | 0.028 | 0.049 | -0.193 | -0.534 (active) | -0.001 | 0.019 | 0.029 | -0.019 | 0.033 | 0.021 | -0.076 | 0.031
4 | SEH1L isoform 1 (UniProt Q96EE3) | -0.004 | 0.015 | 0.005 | -0.019 | 0.011 | 0.005 | 0.048 | -0.033 | 0.005 | 0.008 | -0.044 | 0.466 (active) | -0.019 | -0.057 | -0.009 | -0.041 | -0.013 | -0.01 | -0.054 | 0.027
5 | RETREG3 (UniProt Q86VR2) | -0.006 | 0.014 | 0.148 | 0.13 | 0.062 | 0.043 | 0.055 | -0.044 | -0.048 | 0.023 | -0.04 | -0.132 | 0 | 0.048 | 0.026 | -0.043 | 0.008 | 0.016 | -0.02 | -0.149
6 | ROCK2 (UniProt O75116) | 0.009 | -0.044 | -0.037 | 0.02 | -0.004 | 0.034 | -0.005 | -0.06 | 0.055 | 0.027 | -0.033 | -0.139 | -0.009 | 0.063 | -0.028 | -0.178 | 0.007 | 0.177 | -0.02 | -0.042
7 | RSL1D1 (UniProt O76021) | -0.019 | 0.039 | -0.155 | -0.148 | 0.256 | -0.126 | -0.137 | 0.15 | 0.087 | -0.167 | 0.301 | 0.399 | 0.012 | -0.517 | -0.065 | 0.155 | -0.214 | -0.299 | 0.374 | 0.591
8 | RDH13 (UniProt Q8NBN7) | 0.011 | -0.082 | 0.045 | 0.078 | -0.046 | 0.044 | 0.019 | -0.01 | -0.002 | 0.033 | -0.154 | -0.06 | 0.06 | 0.022 | 0.009 | -0.058 | 0.051 | 0.013 | -0.059 | -0.318 (active)
